Data as given in PubChem BioAssay (EPA / NIEHS).
“And” between values parts separate entries of the source, which are not always exact repeats. Identical values can stand only once. Where a structure was tested more than once in an assay, its records may differ in their call. The source made the active and inactive calls. The calls were made as follows: active = hit-call score of the fitted dose curve at least 0.9, where 1 is the maximum; inactive = score below 0.9.

Columns and labels:
[1] = APR_HepG2_P-H2AX_72hr: Apredica 72-hour HepG2 Assay for H2AX Phosphorylation (AID 2282916); settings: imaging, actives raise or lower the signal;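 also: phospho-histone H2A.x immunostain intensity per cell marking DNA damage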
Procedure, shortened: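 HepG2 human liver cells were exposed for 72 hr to compounds at 0.39–200 uM (10 concentrations, duplicate per plate) in 0.5% v/v DMSO. Fixed, permeabilized cells were immunolabeled for phospho-histone H2A.x with Hoechst 33342 and imaged by HCS fluorescence; bidirectional fit versus DMSO.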

[2] = APR_HepG2_MitoMembPot_72hr: Apredica 72-hour HepG2 Assay for Mitochondrial Membrane Potential (AID 2282917); settings: imaging, actives raise or lower the signal
Procedure, shortened: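 HepG2 cells dosed 72 hr with compound at 0.39–200 uM in duplicate, 0.5% v/v DMSO final. Mitochondria stained with 250 nM MitoTracker Red CMXRos for 30 min before formaldehyde fixation, imaged by high-content fluorescence; bidirectional fit versus DMSO.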

[3] = APR_HepG2_MitoticArrest_72hr: Apredica 72-hour HepG2 Assay for Mitotic Arrest (AID 2282918); settings: high-content imaging, actives raise or lower the signal
Procedure, shortened: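 HepG2 cells were exposed for 72 hr to compound at 0.39–200 uM (10 concentrations, duplicate) in 0.5% v/v DMSO, fixed in 3.7% formaldehyde, immunostained for phospho-histone H3 with Hoechst 33342 and imaged by high-content fluorescence; bidirectional fits versus DMSO.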

[4] = APR_HepG2_MicrotubuleCSK_72hr: Apredica 72-hour HepG2 Assay for Microtubule CSK Stabilty (AID 2282919); settings: HepG2 microtubule cytoskeleton, high-content imaging, actives raise or lower the signal
Procedure, shortened: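 HepG2 cells were exposed 72 hr to compound at 0.39–200 uM in duplicate (0.5% DMSO final), then fixed and permeabilized. Alpha-tubulin immunofluorescence was imaged by high-content microscopy, with bidirectional fitting against DMSO and taxol as positive control.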

[5] = APR_HepG2_P-H2AX_24hr: Apredica 24-hour HepG2 Assay for H2AX Phosphorylation (AID 2282920); settings: high-content imaging, actives raise or lower the signal
Procedure, shortened: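 HepG2 human liver cells were exposed for 24 hr to compounds at 0.39–200 uM in duplicate, with 0.5% v/v DMSO final. Fixed cells were immunostained for phospho-histone H2A.x plus Hoechst 33342, imaged by HCS fluorescence, and fitted bidirectionally against DMSO.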

[6] = APR_HepG2_StressKinase_72hr: Apredica 72-hour HepG2 Assay for Stress Kinase (AID 2282921); settings: HepG2 stress kinase (phospho-c-Jun) imaging, actives raise or lower the signal
Procedure, shortened: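 Cells were exposed for 72 h to ten concentrations (0.39–200 uM, duplicate) at 0.5% v/v DMSO final, then fixed with 3.7% formaldehyde, permeabilized and immunostained for phospho-c-Jun (Cy3 secondary) with Hoechst nuclear counterstain.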

[7] = APR_HepG2_MitoMass_72hr: Apredica 72-hour HepG2 Assay for Mitochondrial Mass (AID 2282924); settings: high-content imaging, actives raise or lower the signal;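 also: MitoTracker Red CMXRos stain intensity per cell imaged as mitochondrial mass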
Procedure, shortened: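 HepG2 cells dosed 72 hr at 0.39–200 uM (0.5% DMSO), in duplicate. MitoTracker Red CMXRos 250 nM loaded 30 min before formaldehyde fixation; high-content fluorescence imaging, bidirectional fit versus DMSO.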

[8] = APR_HepG2_NuclearSize_72hr: Apredica 72-hour HepG2 Assay for Nuclear Size (AID 2282925); settings: high-content imaging, actives raise or lower the signal
Procedure, shortened: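 HepG2 cells dosed 72 h at 0.39–200 uM (10 concentrations, duplicate) in 0.5% v/v DMSO final. Fixed, Hoechst 33342-stained nuclei imaged; nuclear diameter measured by automated image analysis. Bidirectional fit versus DMSO.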

[9] = ATG_CRE_CIS: Attagene CIS-FACTORIAL HepG2 Assay for human cAMP Responsive Element (CRE) binding protein 3 (AID 2282926); settings: HepG2 CRE cis-reporter, Attagene multiplexed mRNA; actives raise or lower the signal
Procedure, shortened: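 HepG2 cells transiently transfected with a multiplexed reporter library (CRE-driven unit among them) were dosed for 24 h. Reporter mRNA was quantified by RT-PCR, fluorescent labelling, HpaI digestion and capillary electrophoresis, with bidirectional fitting against DMSO baseline.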

[10] = target: CCAAT/enhancer-binding protein beta (Homo sapiens) (UniProt P17676); experiment: ATG_C_EBP_CIS: Attagene CIS-FACTORIAL HepG2 Assay for human CCAAT/Enhancer Binding Protein (C/EBP) beta (AID 2282927); settings: HepG2 Attagene cis-factorial transcription factor reporter; actives raise or lower the signal
CCAAT/enhancer-binding protein beta (Homo sapiens), sequence (P17676 whole entry, looked up): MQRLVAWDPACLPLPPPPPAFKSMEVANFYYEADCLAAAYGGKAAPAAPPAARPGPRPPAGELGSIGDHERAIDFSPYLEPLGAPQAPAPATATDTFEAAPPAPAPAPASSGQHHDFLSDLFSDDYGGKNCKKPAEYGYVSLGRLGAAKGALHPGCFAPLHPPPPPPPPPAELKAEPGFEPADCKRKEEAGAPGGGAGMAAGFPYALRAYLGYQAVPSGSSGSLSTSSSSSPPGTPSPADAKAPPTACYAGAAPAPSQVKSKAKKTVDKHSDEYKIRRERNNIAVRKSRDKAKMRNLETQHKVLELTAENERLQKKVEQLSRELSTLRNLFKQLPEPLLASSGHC
Procedure, shortened: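 Transiently transfected HepG2 (MRTU library, endogenous TF-driven promoters); 24 h dosing; total RNA → oligo(dT) RT → PCR → 6-FAM primer extension → HpaI digest → CE; fit bidirectionally vs DMSO.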

[11] = ATG_CMV_CIS: Attagene CIS-FACTORIAL HepG2 Assay for human CMV (Internal Marker) (AID 2282928); settings: HepG2 CMV promoter reporter, transcription factor profiling; actives raise or lower the signal;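 also: endpoint acts as a background internal control marker rather than a target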
Procedure, shortened: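 HepG2 cells transiently transfected with multiple cis-regulated reporter units; 24 h compound exposure. Reporter mRNA quantified by RT-PCR, 6-FAM primer-extension labeling, HpaI digestion and capillary electrophoresis; bidirectional fitting against DMSO baseline.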

[12] = ATG_DR4_LXR_CIS: Attagene CIS-FACTORIAL HepG2 Assay for human Liver X Receptor (LXR), DR4 submotif (AID 2282929); settings: HepG2 Attagene DR4 cis-reporter, mRNA transcription; actives raise or lower the signal
Procedure, shortened: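 Fluorescence intensity of labelled reporter cDNA fragments, separated by capillary electrophoresis, gives the signal. HepG2 cells bearing cis-regulated reporter constructs were treated 24 h; activity fitted bidirectionally relative to DMSO negative control.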

[13] = target: Aryl hydrocarbon receptor (Homo sapiens) (UniProt P35869); experiment: ATG_Ahr_CIS: Attagene CIS-FACTORIAL HepG2 Assay for human Aryl Hydrocarbon Receptor (Ahr) (AID 2282930); settings: HepG2 AhR cis-factorial reporter transcription; actives raise or lower the signal
Aryl hydrocarbon receptor (Homo sapiens), sequence (P35869 whole entry, looked up): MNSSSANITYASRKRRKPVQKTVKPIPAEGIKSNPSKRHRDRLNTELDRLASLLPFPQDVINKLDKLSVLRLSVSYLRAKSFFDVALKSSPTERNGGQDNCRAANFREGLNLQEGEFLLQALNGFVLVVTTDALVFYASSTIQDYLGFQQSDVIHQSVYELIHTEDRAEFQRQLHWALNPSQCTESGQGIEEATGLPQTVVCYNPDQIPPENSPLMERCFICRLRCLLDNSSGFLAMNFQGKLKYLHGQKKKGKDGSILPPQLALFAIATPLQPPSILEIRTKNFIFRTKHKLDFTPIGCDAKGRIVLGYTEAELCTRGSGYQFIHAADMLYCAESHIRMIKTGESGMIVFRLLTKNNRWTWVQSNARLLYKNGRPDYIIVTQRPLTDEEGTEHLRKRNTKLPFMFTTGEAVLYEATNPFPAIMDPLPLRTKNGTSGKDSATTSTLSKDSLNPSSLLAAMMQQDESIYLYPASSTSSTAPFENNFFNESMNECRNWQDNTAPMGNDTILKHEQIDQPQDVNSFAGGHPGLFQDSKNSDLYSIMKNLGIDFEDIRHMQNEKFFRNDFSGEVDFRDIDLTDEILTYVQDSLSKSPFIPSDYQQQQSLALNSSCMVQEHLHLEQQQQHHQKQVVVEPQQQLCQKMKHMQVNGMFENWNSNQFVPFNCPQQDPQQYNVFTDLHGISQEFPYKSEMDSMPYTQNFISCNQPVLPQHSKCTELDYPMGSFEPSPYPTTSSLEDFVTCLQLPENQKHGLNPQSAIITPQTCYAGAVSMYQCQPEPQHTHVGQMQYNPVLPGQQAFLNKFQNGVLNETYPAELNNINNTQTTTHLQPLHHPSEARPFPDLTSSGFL
Procedure, shortened: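 Read-out: reporter mRNA quantified by RT-PCR with fluorescent primer extension and capillary electrophoresis. Human HepG2 liver cells carried transfected cis-promoter reporter units and were exposed to chemical for 24 h; gain or loss fitted relative to DMSO.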

[14] = ATG_AP_1_CIS: Attagene CIS-FACTORIAL HepG2 Assay for human Activator Protein 1 (AP-1) (AID 2282931); settings: HepG2 Attagene cis-factorial AP-1 reporter mRNA; actives raise or lower the signal
Procedure, shortened: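 Multiplexed HepG2 reporter assay, 24 h dosing. mRNA induction detected by RT-PCR plus capillary electrophoresis. Activity fitted in both directions against DMSO.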

[15] = ATG_AP_2_CIS: Attagene CIS-FACTORIAL HepG2 Assay for human Activator Protein 2 (AP-2) (AID 2282932); settings: HepG2 AP-2 cis-reporter, Attagene transcription factor profiling; actives raise or lower the signal
Procedure, shortened: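 Multiplexed mRNA reporter assay in HepG2: cis-regulated units report endogenous factor activity after 24 h treatment. Fluorescence from capillary electrophoresis of RT-PCR products gives the signal, with DMSO as baseline.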

[16] = target: Retinoic acid receptor alpha (Homo sapiens) (UniProt P10276); experiment: ATG_DR5_RAR_CIS: Attagene CIS-FACTORIAL HepG2 Assay for human Retinoic Acid Receptor Alpha (RARE), DR5 submotif (AID 2282934); settings: HepG2 Attagene cis-factorial RARE DR5 reporter, mRNA; actives raise or lower the signal;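 as to AC50: reporter responds to endogenous RAR alpha beta and gamma in HepG2 not RARA alone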
Retinoic acid receptor alpha (Homo sapiens), sequence (P10276 whole entry, looked up): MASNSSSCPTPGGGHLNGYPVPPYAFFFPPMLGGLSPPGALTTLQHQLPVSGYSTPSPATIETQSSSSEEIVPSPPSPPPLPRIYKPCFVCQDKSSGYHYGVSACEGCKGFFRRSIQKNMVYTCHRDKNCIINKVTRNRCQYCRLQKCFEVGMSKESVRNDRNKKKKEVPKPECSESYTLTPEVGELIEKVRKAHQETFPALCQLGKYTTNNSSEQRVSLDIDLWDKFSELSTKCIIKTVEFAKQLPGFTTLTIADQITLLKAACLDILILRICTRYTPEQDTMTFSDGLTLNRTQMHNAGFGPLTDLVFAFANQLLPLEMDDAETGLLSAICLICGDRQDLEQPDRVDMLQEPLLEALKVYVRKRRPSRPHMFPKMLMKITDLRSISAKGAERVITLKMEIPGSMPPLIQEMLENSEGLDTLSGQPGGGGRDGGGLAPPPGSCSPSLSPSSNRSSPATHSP
Procedure, shortened: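 Read-out: DR5-driven reporter transcript measured by RT-PCR, 6-FAM primer extension, HpaI digest and capillary electrophoresis. Human HepG2 liver cells carry transiently transfected cis-element reporter constructs; dosing lasts 24 h. Gain or loss of signal fitted against DMSO baseline.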

[17] = target: Transcription factor E2F1 (Homo sapiens) (UniProt Q01094); experiment: ATG_E2F_CIS: Attagene CIS-FACTORIAL HepG2 Assay for human E2F Transcription Factor 1 (AID 2282935); settings: HepG2 Attagene cis-reporter, E2F reporter RNA transcripts; actives raise or lower the signal
Transcription factor E2F1 (Homo sapiens), sequence (Q01094 whole entry, looked up): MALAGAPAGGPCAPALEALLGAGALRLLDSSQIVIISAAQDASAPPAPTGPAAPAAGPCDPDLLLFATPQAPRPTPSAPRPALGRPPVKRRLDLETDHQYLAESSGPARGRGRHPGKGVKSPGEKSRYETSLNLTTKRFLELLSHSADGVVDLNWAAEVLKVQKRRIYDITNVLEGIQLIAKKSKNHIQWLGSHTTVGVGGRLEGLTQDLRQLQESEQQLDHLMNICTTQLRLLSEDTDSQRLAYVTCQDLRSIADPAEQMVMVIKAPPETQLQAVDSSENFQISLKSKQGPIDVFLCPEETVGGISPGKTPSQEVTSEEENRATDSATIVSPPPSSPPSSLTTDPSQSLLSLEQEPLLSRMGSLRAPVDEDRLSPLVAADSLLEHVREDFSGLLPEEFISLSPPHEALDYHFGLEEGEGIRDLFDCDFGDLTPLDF
Procedure, shortened: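 Measures reporter transcript levels via RT-PCR with capillary electrophoresis detection in HepG2 cells harboring cis-regulated reporter units; 24 h post-dose; bidirectional curve fitting with DMSO as baseline.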

[18] = APR_HepG2_p53Act_72hr: Apredica 72-hour HepG2 Assay for p53 Activation (AID 2282923); settings: high-content imaging, actives raise or lower the signal;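 also: average cellular p53 protein immunofluorescence intensity in HepG2 cells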
Procedure, shortened: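 Cells were dosed for 72 hr with compounds at 0.39–200 uM in duplicate (final DMSO 0.5% v/v), then fixed in 3.7% formaldehyde, permeabilized with Triton X-100 and immunostained for p53 (Cy5) with Hoechst 33342 nuclear counterstain.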

[19] = ATG_BRE_CIS: Attagene CIS-FACTORIAL HepG2 Assay for human Bone Morphogenetic Protein (BMP) Response Element (BRE) (AID 2282933); settings: HepG2 BMP response element reporter, Attagene transcription factor profiling; actives raise or lower the signal
Procedure, shortened: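 Read-out: reporter mRNA induction quantified by RT-PCR and capillary electrophoresis after 24 h chemical exposure of transfected HepG2 cells. Endogenous factor activity on the BMP response element; gain or loss fitted against DMSO baseline.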

Measured: AC50

Nc1c(Cl)cc([N+](=O)[O-])cc1Cl
active: [9] 35.1 µM | [10] 73.8 µM | [11] 50 µM | [14] 75.2 µM
not listed: [18] | [19]
inactive: all other assays above

CSc1nnc(C(C)(C)C)c(=O)n1N
not listed: [13] | [19]
inactive: all other assays above

CCOP(=O)(OCC)Oc1cc(C)nc(C(C)C)n1
not listed: [16]
inactive: all other assays above

CC1(C(=O)Nc2ccc(O)c(Cl)c2Cl)CCCCC1
active: [4] 91.7 µM | [9] 10 µM | [14] 30 µM
not listed: [8] | [16] | [19]
inactive: all other assays above

CCc1cnc(C2=NC(C)(C(C)C)C(=O)N2)c(C(=O)O)c1 (stereo not drawn)
not listed: [18]
inactive: all other assays above

CN(C)[C@@H]1C(=O)C(C(N)=O)=C(O)[C@@]2(O)C(=O)C3=C(O)c4c(O)cccc4[C@@](C)(O)[C@H]3[C@H](O)[C@@H]12
active: [13] 66.3 µM and 37.9 µM | [19] 71.1 µM
inactive: [1] | [2] | [3] | [4] | [5] | [6] | [7] | [9] | [10] | [11] | [12] | [13] | [14] | [15] | [19] | [17]

CCOP(=S)(OCC)Oc1ccc2c(C)c(Cl)c(=O)oc2c1
active: [1] 100 µM | [3] 93.2 µM | [4] 40.5 µM | [16] 1.59 µM
not listed: [8] | [19]
inactive: all other assays above

CSC1=N[C@@](C)(c2ccccc2)C(=O)N1Nc1ccccc1
active: [4] 38.6 µM | [9] 4.24 µM | [10] 6.21 µM | [13] 50 µM | [14] 3.2 µM | [19] 5.2 µM
not listed: [8] | [16]
inactive: all other assays above

CCCSP(=O)(OCC)SCCC
not listed: [18]
inactive: all other assays above

CCC(=O)Nc1ccc(Cl)c(Cl)c1
active: [11] 22.9 µM
not listed: [8] | [19]
inactive: all other assays above

CCCCN(CC)c1c([N+](=O)[O-])cc(C(F)(F)F)cc1[N+](=O)[O-]
active: [16] 20.1 µM
not listed: [8] | [19]
inactive: all other assays above

CNc1cnn(-c2cccc(C(F)(F)F)c2)c(=O)c1Cl
active: [9] 19.7 µM | [14] 29.5 µM | [19] 17.8 µM
not listed: [8]
inactive: all other assays above
